{"source": "PubChem BioAssay AID1159554", "about": "(Broad Institute, 2015)", "note": "Out of some 94,000 compounds screened, about 2,100 (2.2%) were called active. Cut-off read from the data, not from the text of the source: active = activity change below about -80%; inconclusive = no clear call, values can overlap the other calls; inactive = above that. Only a selection was taken, and actives are over-represented in it overall."}
{"test": "Dd2 malaria parasite growth inhibition – SYBR Green fluorescence, single dose replicates, primary screen (AID 1159554)", "details": "P. falciparum Dd2 growth, 72 h, at 10 µM, stronger effect = lower value"}
{"smiles": "COc1ccc2c3c([nH]c2c1)[C@H](CO)N(CC1CC1)CC31CN(C(=O)Nc2cccc(F)c2)C1", "activity change": "-49.9% (inactive)"}
{"smiles": "COc1ccc(NC(=O)Nc2ccc3c(c2)C(=O)N([C@H](C)CO)C[C@H](C)[C@@H](CN(C)S(=O)(=O)c2ccc(OC)cc2)OCCCC[C@H](C)O3)cc1", "activity change": "0.392% (inactive)"}
{"smiles": "C[C@@H]1CN([C@@H](C)CO)C(=O)c2cccc(NC(=O)Nc3ccc(F)cc3)c2O[C@@H]1CN(C)C(=O)Nc1ccccc1", "activity change": "-36.1% (inactive)"}
{"smiles": "COc1ccc2c3c([nH]c2c1)[C@@H](CO)N(Cc1cccc(F)c1)CC31CN(CC2CC2)C1", "activity change": "-82.5% (active)"}
{"smiles": "CCC(=O)N1C[C@H]2[C@@H](c3ccccc31)[C@H](CO)N2Cc1ccccc1F", "activity change": "0.398% (inactive)"}
{"smiles": "C[C@@H]1CN([C@@H](C)CO)C(=O)c2cccc(NS(=O)(=O)c3cccs3)c2O[C@H]1CN(C)Cc1ccncc1", "activity change": "28.4% (inactive)"}
{"smiles": "CCS(=O)(=O)N1CC(=O)N2[C@H](CO)[C@@H](c3ccc(C#CC4CCCC4)cc3)[C@@H]2C1", "activity change": "-15.8% (inactive)"}
{"smiles": "Cc1ccccc1S(=O)(=O)N(C)C[C@@H]1OCc2ccccc2-c2c(n(C)c3ccccc23)C(=O)N([C@H](C)CO)C[C@H]1C", "activity change": "-67.7% (inactive)"}
{"smiles": "C[C@H](CO)N1C[C@H](C)[C@@H](CN(C)C(=O)Cc2ccccn2)Oc2cc(-c3cccc(C(=O)N(C)C)c3)ccc2S1(=O)=O", "activity change": "-3.07% (inactive)"}
{"smiles": "Cc1noc(C)c1S(=O)(=O)N(C)C[C@@H]1OCCCC[C@@H](C)Oc2ccc(NS(=O)(=O)c3ccccc3)cc2C(=O)N([C@H](C)CO)C[C@@H]1C", "activity change": "-10.1% (inactive)"}
{"smiles": "CN1CCN(C(=O)C[C@H]2CC[C@H]3[C@@H](COc4ccc(NC(=O)C5CCC5)cc4C(=O)N3C)O2)CC1", "activity change": "-19.8% (inactive)"}
{"smiles": "C[C@H](CO)N1C[C@H](C)[C@@H](CN(C)CC2CC2)OCCCC[C@H](C)Oc2ccc(NC(=O)Nc3ccccc3)cc2C1=O", "activity change": "3.68% (inactive)"}
{"smiles": "CCCC#Cc1ccc2c(c1)O[C@@H](CN(C)C(=O)c1ccccc1F)[C@H](C)CN([C@H](C)CO)S2(=O)=O", "activity change": "-85.1% (active)"}
{"smiles": "CCC(=O)N1CC2(CN(Cc3cccnc3)C2)c2c(n(C)c3cc(OC)ccc23)[C@@H]1CO", "activity change": "-20.9% (inactive)"}
{"smiles": "CC(C)NC(=O)Nc1ccc2c(c1)C(=O)N([C@@H](C)CO)C[C@H](C)[C@H](CN(C)S(=O)(=O)c1ccc(Cl)cc1)OCCCC[C@H](C)O2", "activity change": "-79.5% (inactive)"}
{"smiles": "C[C@@H]1CN([C@@H](C)CO)C(=O)c2cccc(NC(=O)CCCCCC(=O)Nc3ccccc3N)c2O[C@H]1CN(C)C(=O)Nc1ccccc1", "activity change": "-53.7% (inactive)"}
{"smiles": "COCC(=O)Nc1ccc2c(c1)C(=O)N(C)[C@H]1CC[C@@H](CC(=O)Nc3cn(C)nc3C)O[C@@H]1CO2", "activity change": "-1.96% (inactive)"}
{"smiles": "CCCNC(=O)Nc1ccc2c(c1)C(=O)N(C)C[C@@H](OC)[C@H](C)CN(CCC)[C@@H](C)CO2", "activity change": "21.3% (inactive)"}
{"smiles": "COc1ccc2c3c([nH]c2c1)[C@@H](CO)N(Cc1cc(F)ccc1F)CC31CN(C(=O)C2CCC2)C1", "activity change": "-89.2% (active)"}
{"smiles": "O=C(C[C@@H]1CC[C@@H]2[C@H](COC[C@@H](O)CN2C(=O)c2ccccc2F)O1)N1CCOCC1", "activity change": "11.8% (inactive)"}
{"smiles": "COc1ccc2c3c([nH]c2c1)[C@@H](CO)N(Cc1cc(F)ccc1F)CC31CCN(C(=O)C2CCC2)CC1", "activity change": "-88% (active)"}
{"smiles": "CCS(=O)(=O)N1CC2(CN(C(=O)c3ccc(F)cc3)[C@H](CO)c3c2c2ccc(OC)cc2n3C)C1", "activity change": "-2.54% (inactive)"}
{"smiles": "COc1ccccc1S(=O)(=O)N1CC[C@@H]2[C@H](CO)Nc3ccc(-c4ccccc4F)cc3[C@@H]21", "activity change": "-2.28% (inactive)"}
{"smiles": "COCC#Cc1ccc([C@@H]2[C@@H](CO)N3C(=O)CN(C(=O)C4CCCC4)C[C@@H]23)cc1", "activity change": "-28.5% (inactive)"}
{"smiles": "COc1ccc(S(=O)(=O)Nc2ccc3c(c2)CC(=O)N([C@@H](C)CO)C[C@@H](C)[C@@H](CN(C)Cc2ccc(C(=O)Nc4ccccc4N)cc2)O3)cc1", "activity change": "-80.3% (active)"}
{"smiles": "C[C@H]1CN([C@@H](C)CO)C(=O)c2cccc(NS(=O)(=O)c3cccs3)c2O[C@H]1CN(C)Cc1ccc(C(=O)Nc2ccccc2N)cc1", "activity change": "-87.1% (active)"}
{"smiles": "O=C(Nc1ccccc1F)N1CC(=O)N2[C@@H](CO)[C@H](c3ccc(C#CC4CCCC4)cc3)[C@@H]2C1", "activity change": "-8.5% (inactive)"}
{"smiles": "C[C@@H]1CN([C@H](C)CO)S(=O)(=O)c2ccc(/C=C/c3ccccc3)cc2O[C@@H]1CN(C)Cc1ccccc1", "activity change": "-19.9% (inactive)"}
{"smiles": "O=C(NCCN1CCCCC1)[C@@H]1N[C@@H]2c3ccc(-c4ccccc4)c(=O)n3C[C@@H]2[C@H]1CO", "activity change": "50.6% (inactive)"}
{"smiles": "COc1ccc(C#Cc2ccc([C@H]3[C@@H](CO)N4CCCCN(C(=O)Nc5ccccc5)C[C@H]34)cc2)cc1", "activity change": "-69.3% (inactive)"}
{"smiles": "C[C@H](CO)N1C[C@H](C)[C@@H](CN(C)CC2CC2)Oc2ccc(NC(=O)Nc3ccccc3)cc2CC1=O", "activity change": "-83.5% (active)"}
{"smiles": "COCC(=O)N1CC2(C1)[C@@H](c1ccc(-c3cccc(F)c3)cc1)[C@@H](CO)N2C(=O)COC", "activity change": "13.9% (inactive)"}
{"smiles": "C[C@H](CO)N1C[C@H](C)[C@H](CN(C)S(=O)(=O)c2ccccc2)Oc2c(NC(=O)CCCCCC(=O)Nc3ccccc3N)cccc2C1=O", "activity change": "-73.2% (inactive)"}
{"smiles": "CCCNC(=O)c1cc2c(c(-c3cccc(-c4ccc(F)cc4)c3)n1)[C@@H](CCO)N([S@](=O)C(C)(C)C)C2", "activity change": "-18.8% (inactive)"}
{"smiles": "O=C(NC1CCCCC1)N1CC2(C1)[C@H](c1ccccc1)[C@@H](CO)N2S(=O)(=O)Cc1ccccc1", "activity change": "-4.41% (inactive)"}
{"smiles": "COc1ccc(NC(=O)Nc2cccc3c2O[C@@H](CN(C)C(=O)NC(C)C)[C@H](C)CN([C@H](C)CO)C3=O)cc1", "activity change": "-26.3% (inactive)"}
{"smiles": "Cc1ccc(S(=O)(=O)Nc2ccc3c(c2)C(=O)N([C@@H](C)CO)C[C@@H](C)[C@H](CN(C)C(=O)Nc2cccc4ccccc24)OCCCC[C@H](C)O3)cc1", "activity change": "-81.5% (active)"}
{"smiles": "C[C@@H]1CN([C@H](C)CO)S(=O)(=O)c2ccc(-c3ccccc3)cc2O[C@@H]1CN(C)CC1CC1", "activity change": "-40.4% (inactive)"}
{"smiles": "C[C@H](CO)N1C[C@H](C)[C@H](CN(C)CC2CCCCC2)Oc2ccc(NC(=O)CCCCCC(=O)Nc3ccccc3N)cc2CC1=O", "activity change": "-32.3% (inactive)"}
{"smiles": "COc1ccc(S(=O)(=O)Nc2ccc3c(c2)C(=O)N([C@@H](C)CO)C[C@H](C)[C@@H](CN(C)C(=O)Nc2ccc4c(c2)OCO4)OCCCC[C@@H](C)O3)cc1", "activity change": "-81.3% (active)"}
{"smiles": "COc1ccc(S(=O)(=O)Nc2ccc3c(c2)CC(=O)N([C@@H](C)CO)C[C@H](C)[C@@H](CN(C)Cc2ccc(C(=O)O)cc2)O3)cc1", "activity change": "22.3% (inactive)"}
{"smiles": "CCCNC(=O)C[C@@H]1CC[C@H]2[C@@H](COC[C@@H](O)CN2Cc2ccccc2F)O1", "activity change": "7.46% (inactive)"}
{"smiles": "C[C@H](CO)N1C[C@H](C)[C@@H](CN(C)C(=O)Nc2ccccc2)Oc2c(NC(=O)CCCCCC(=O)Nc3ccccc3N)cccc2C1=O", "activity change": "-26.6% (inactive)"}
{"smiles": "C[C@H](CO)N1C[C@H](C)[C@@H](CN(C)Cc2ccc(C(F)(F)F)cc2)OCc2ccccc2-c2c(n(C)c3ccccc23)C1=O", "activity change": "-13.7% (inactive)"}
{"smiles": "C[C@@H]1CN([C@H](C)CO)C(=O)c2cc(NC(=O)Nc3ccc(F)cc3)ccc2O[C@@H](C)CCCCO[C@@H]1CN(C)CC1CCCCC1", "activity change": "-82.5% (active)"}
{"smiles": "C[C@@H]1CN([C@@H](C)CO)C(=O)Cc2cc(NC(=O)C3CCCCC3)ccc2O[C@@H]1CN(C)Cc1ccc(C(=O)Nc2ccccc2N)cc1", "activity change": "-83.7% (active)"}
{"smiles": "COc1ccc(C#Cc2cnc3c(c2)C(=O)N([C@H](C)CO)C[C@@H](C)[C@@H](CN(C)C(=O)CN(C)C)O3)cc1", "activity change": "-58.5% (inactive)"}
{"smiles": "C[C@@H]1CN([C@H](C)CO)C(=O)c2c(c3ccccc3n2C)-c2ccccc2CO[C@@H]1CN(C)Cc1ccc(F)cc1", "activity change": "-64.4% (inactive)"}
{"smiles": "CO[C@H]1CN(C)C(=O)c2ccc(NC(=O)C3CC3)cc2OC[C@@H](C)N(C)C[C@H]1C", "activity change": "24.8% (inactive)"}
{"smiles": "CO[C@H]1CN(C)C(=O)c2cc(NS(C)(=O)=O)ccc2OC[C@@H](C)N(Cc2ccccc2)C[C@@H]1C", "activity change": "-41.2% (inactive)"}
{"smiles": "C/C=C/c1cnc2c(c1)C(=O)N([C@H](C)CO)C[C@@H](C)[C@H](CN(C)Cc1cccc(C(=O)O)c1)O2", "activity change": "27.8% (inactive)"}
{"smiles": "COc1ccc2c3c(n(C)c2c1)[C@H](CO)NCC31CN(S(=O)(=O)c2cccc(C)c2)C1", "activity change": "21.6% (inactive)"}
{"smiles": "CN1C(=O)c2cc(NC(=O)C3CCOCC3)ccc2OC[C@@H]2O[C@@H](CC(=O)NCC3CC3)CC[C@@H]21", "activity change": "6.17% (inactive)"}
{"smiles": "C[C@@H]1CN([C@H](C)CO)C(=O)c2cc(Br)cnc2O[C@@H]1CN(C)Cc1cncnc1", "activity change": "25.3% (inactive)"}
{"smiles": "C[C@H]1CN([C@@H](C)CO)C(=O)Cc2cc(NC(=O)Nc3cccc4ccccc34)ccc2O[C@H]1CN(C)CC1CC1", "activity change": "-71.1% (inactive)"}
{"smiles": "CN1c2ccc(C#Cc3ccccc3F)cc2[C@@H]2[C@@H](CCN2C(=O)Cc2cccnc2)[C@H]1CO", "activity change": "-26.2% (inactive)"}
